About 21,000 targets were measured; listed, in parts, are those with the largest changes and a random draw of the rest.
Biological target: DDX39B_Q13838_165_NCPHIVVGTPGR (UniProt Q13838)
Assay: probe-labelled cysteine peptide fold change vs DMSO (competition) (log2 fold change); higher = less target engagement (more negative = stronger competition)
Conditions: THP-1, incubation time: 4 h
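Further: competitive profiling in live THP-1 cells: cysteine peptides tagged with an iodoacetamide desthiobiotin (IA-DTB) probe, intensity after compound treatment relative to DMSO-treated cells.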

Chain of UniProt Q13838 (Q13838 whole entry, looked up): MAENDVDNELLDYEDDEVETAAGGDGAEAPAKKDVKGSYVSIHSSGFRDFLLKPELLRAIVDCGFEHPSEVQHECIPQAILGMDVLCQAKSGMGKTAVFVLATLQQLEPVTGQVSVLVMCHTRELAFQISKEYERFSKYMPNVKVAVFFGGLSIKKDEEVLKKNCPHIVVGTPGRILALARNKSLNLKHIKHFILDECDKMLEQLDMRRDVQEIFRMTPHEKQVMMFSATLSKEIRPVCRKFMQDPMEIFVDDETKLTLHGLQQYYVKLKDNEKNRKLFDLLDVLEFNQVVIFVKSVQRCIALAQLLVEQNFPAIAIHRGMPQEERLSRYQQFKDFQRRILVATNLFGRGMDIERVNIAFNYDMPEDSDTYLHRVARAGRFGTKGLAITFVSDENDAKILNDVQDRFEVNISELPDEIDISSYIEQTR

Cc1cc(C(=O)N2CCCN(C(=O)CCl)CC2)ccc1-c1ccccc1 [compound 10]
probe-labelled cysteine peptide fold change (10 µM): 0.0169 | probe-labelled cysteine peptide fold change (50 µM): 0.0264
